Among all 1,200 compounds or so, about 290 (24%) were called active. Inconclusive results (about 3%) are left out.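 The calls were made as follows: active = compounds lowering cell viability signal with fitted half-maximal concentration at most ten times their highest tested concentration; inconclusive = flat fit with 30 to 70% signal loss, or poor fit; inactive = the rest.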 The list is a sample of the results. A call without a number means that no potency is given here. Potency and affinity values are given separately.
Experiment: HEK293T cell viability reduction, dose response, cytotoxicity control for LMP1 NF-kB inhibitor project, CellTiter-Glo luminescence, cherry-picks (AID 504861)
Conditions: CellTiter-Glo ATP luminescence, 48 h; series mostly up to 26 µM

SMILES | outcome
COc1ccc(C(=O)Nc2ccc(N3CCN(C(=O)c4ccccc4C)CC3)cc2)cc1 | inactive
COc1ccc2sc3c(=O)[nH]c4ccccc4c3c2c1 | inactive
CCOc1ccccc1C(=O)N[C@H](C(=O)OCc1cc([N+](=O)[O-])cc2c1OCOC2)C(C)C | inactive
Cc1ccc(S(=O)(=O)N2CCCCC2)cc1NC(=O)CNc1ccccc1N1CCCC1=O | inactive
O=C(c1ccc(Cl)cc1)N1CCN(CCOc2ccccc2)CC1 | inactive
Cn1c(CC(=O)Nc2ccc(F)cc2)nnc1SCC(=O)Nc1nncs1 | inactive
O=C(O)c1ccc(C=NNC(=O)c2cccc3ccccc23)cc1 | inactive
Cc1cccc(/C=N/NC(=O)CNc2cccc3ccccc23)n1 | inactive
O=C(/C=C/Nc1cccc(C(F)(F)F)c1)C(F)(F)F | inactive
O=C(CN1C(=O)c2ccccc2S1(=O)=O)c1ccccc1F | inactive
COc1ccc(NC(=O)N(CCN2CCCC2)Cc2cc3cc(OC)c(OC)cc3[nH]c2=O)cc1 | inactive
CC(C)CC1C(=O)N(Cc2cn(CC3CCCCC3)nn2)CCS(=O)(=O)N1Cc1ccc(-c2ccc(F)nc2)cc1 (centres undefined) | inactive
O=C(Nc1ccccn1)NC1CCCCC1 | inactive
Cc1ccc(C(=O)Nc2ccc3ncccc3c2)cc1 | inactive
CCC(C)N1C(=O)CCC1C(=O)N1CCN(c2ccc(F)cc2)CC1 (centres undefined) | inactive
c1cncc(CNc2ncnc3ccc(-c4ccoc4)cc23)c1 | inactive
O=c1cc(-c2ccccc2)[nH]c2ccc(F)cc12 | inactive
CCOc1ccc(OCc2cccc(C(=O)N3CCCC3)c2)cc1 | inactive
COc1ccc(-c2ccc3c(c2)S(=O)(=O)c2cccc(C(=O)NCc4cc(C)oc4C(F)(F)F)c2C3=O)cc1OC | inactive
COCCCNC(=O)CN1C(=O)COc2ccc(S(=O)(=O)N3CCOCC3)cc21 | inactive
CN1CCc2cccc3c2C1Cc1ccc(O)c(O)c1-3 (centres undefined) | inactive
CSc1ccccc1NC(=O)CN1CCCCC1C (centres undefined) | inactive
COc1ccc2cc(-c3cc(C(=O)OCC(=O)Nc4c(C)n(C)n(-c5ccccc5)c4=O)c4ccccc4n3)ccc2c1 | inactive
CCc1ccc(/C=C/C(=O)C2C(=O)c3ccccc3C2=O)cc1 | inactive
N#CCCn1cc(C(=O)Nc2ccccn2)c(-c2ccccc2)n1 | inactive
CC1=NN(C(N)=S)C(=O)C1N=Nc1cccc(C(=O)O)c1 (centres undefined) | inactive
C[C@@]12C(=O)N(Cc3ccccc3)CC(=O)N1[C@H](/C=C/c1ccccc1)[C@@H]1C(=O)N(c3ccccc3)C(=O)[C@@H]12 | inactive

SMILES | outcome
COc1cc(OC)cc(C(=O)N[C@H](C(=O)OCC(=O)c2ccc(C)c([N+](=O)[O-])c2)C(C)C)c1 | inactive
Clc1ccc(-n2ncc3c(N4CCCC4)ncnc32)cc1 | inactive
COc1cc(CC(=O)N(c2ccccc2)c2nc(C)cs2)cc(OC)c1OC | inactive
Cc1nc2sc(-c3ccccc3)cc2c(=O)n1N | inactive
COCCN1CSC(=S)N(Cc2ccco2)C1 | inactive
O=C(Nc1ccc(Cl)cc1)Nc1nnc(CSCc2ccc(Cl)cc2)s1 | inactive
COc1cc(NCCCCCCN)c2ncccc2c1OC | inactive
COc1cccc(/C=N\NC(=O)c2ccc(C)nc2)c1 | inactive
O=C(C=C1SCCS1)/C=C/c1ccco1 | inactive
COc1cccc(C(=O)CC(=O)C(=O)Nc2ccc(C)cc2Cl)c1 | inactive
CCSC1=C(C#N)C(c2ccc(C)o2)CC(=O)N1 (centres undefined) | inactive
Cc1cc(=O)[nH]c(N/N=C/c2ccc(C)o2)n1 | inactive
Cc1cc(N=Cc2c(O)ccc3cc(Br)ccc23)no1 | inactive
CCOc1ccc(/C=N/Nc2cc(N3CCOCC3)ncn2)c(O)c1 | inactive
CCCC(=O)NCCCc1nc2ccccc2[nH]1 | inactive
COc1ccc(NC(=O)c2cc3ccccc3oc2=O)cc1 | inactive
O=C1c2ccccc2C(Nc2cccnc2)N1Cc1ccccc1 (centres undefined) | inactive
C[C@H](CO)N1C[C@H](C)[C@@H](CN(C)C(=O)NC2CCCCC2)Oc2c(NS(=O)(=O)c3cn(C)cn3)cccc2C1=O | inactive
COc1ccc(C(c2sc3nc(C)nn3c2O)N2CCC(C(N)=O)CC2)cc1OC (centres undefined) | inactive
CCCN(CCC)c1ncnc2nc[nH]c12 | inactive
Cc1ccc(-n2nc(C(=O)NCc3ccc(C)o3)c3c4ccccc4n(C)c3c2=O)cc1 | inactive
Cc1ccc(-c2nnn(CC(=O)N(Cc3ccco3)C(C(=O)NC(C)(C)C)c3ccncc3)n2)o1 (centres undefined) | inactive
CCC(C)n1ncn(-c2ccc(N3CCN(c4ccc(OCC5COC(Cn6cncn6)(c6ccc(Cl)cc6Cl)O5)cc4)CC3)cc2)c1=O (centres undefined) | inactive
CC(=C/c1ccccc1)/C=N/n1c(-c2ccncc2)n[nH]c1=S | inactive
Cc1ccnc(NC(=O)c2cccc(NC(=O)c3ccc(Cl)c(Cl)c3)c2)c1 | inactive
N/C(=N\OC(=O)c1cccc(Br)c1)c1ccccn1 | inactive
CCCc1c(C(=O)N/N=C(\C)c2ccccn2)nnn1-c1nonc1N | inactive

From PubChem BioAssay AID504861 (Broad Institute, 2011)
